From PubChem BioAssay AID1159580 (chemical genetic matrix, 2015)
Among all 5,500 compounds or so, about 2,000 (36%) were called active. Roughly 18% stayed inconclusive and do not appear here. This is one part of the list. Values without a mark were called inactive. Cut-off read from the data, not from the text of the source: active = normalized growth mostly below about 0.91 (no sharp cut-off); inconclusive = no clear call, values can overlap the other calls; inactive = mostly above about 0.92.

Test: chemical genetic growth profiling, strain panel (AID 1159580);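 note: tested at 20 µM; growth read once vehicle control cultures reached saturation at 30 °C; 1 = growth at the plate median or of vehicle wells; lower values mean less growth of the strain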
Conditions: growth OD

Work on OC[C@H]1O[C@@](CO)(O[C@@H]2O[C@H](CO)[C@@H](O)[C@H](O)[C@H]2O)[C@@H](O[C@@H]2O[C@H](CO)[C@@H](O)[C@H](O)[C@H]2O)[C@@H]1O yielded a normalized growth (S. cerevisiae deletion strains, locus YJR043C, strain POL32, active compounds read low) of 1.04, a normalized growth (S. cerevisiae deletion strains, locus YJR066W, strain TOR1, active compounds read low) of 0.956 and a normalized growth (S. cerevisiae deletion strains, locus YKL009W, strain mrt4, active compounds read low) of 1.03. It also gave a normalized growth (S. cerevisiae deletion strains, locus YKL068W, active compounds read low) of 0.997, a normalized growth (S. cerevisiae deletion strains, locus YKL085W, strain MDH1 (second series), active compounds read low) of 1.01 and a normalized growth (S. cerevisiae deletion strains, locus YKL085W, strain MDH1, active compounds read low) of 1.01. For the same molecule, the normalized growth (S. cerevisiae deletion strains, locus YKL160W, strain elf1, active compounds read low) was 1.02, the normalized growth (S. cerevisiae deletion strains, locus YKR001C, strain vps1, active compounds read low) was 1.11 [resistant] (active) and the normalized growth (S. cerevisiae deletion strains, locus YKR026C, strain gcn3, active compounds read low) was 0.994. The normalized growth (S. cerevisiae deletion strains, locus YKR091W, strain srl3, active compounds read low) was 1.01, the normalized growth (S. cerevisiae deletion strains, locus YLL001W, strain dnm1, active compounds read low) was 0.996 and the normalized growth (S. cerevisiae deletion strains, locus YLL026W, active compounds read low) was 1.02. It also gave a normalized growth (S. cerevisiae deletion strains, locus YLL041C, strain sdh2, active compounds read low) of 1.01, a normalized growth (S. cerevisiae deletion strains, locus YLR027C, strain aat2, active compounds read low) of 1.01 and a normalized growth (S. cerevisiae deletion strains, locus YLR039C, strain RIC1, active compounds read low) of 1.18. It also gave a normalized growth (S. cerevisiae deletion strains, locus YLR058C, strain SHM2, active compounds read low) of 1.03, a normalized growth (S. cerevisiae deletion strains, locus YLR102C, strain apc9, active compounds read low) of 1.02 and a normalized growth (S. cerevisiae deletion strains, locus YLR113W, strain HOG1, active compounds read low) of 0.986. The normalized growth (S. cerevisiae deletion strains, locus YLR221C, strain rsa3, active compounds read low) was 1.01, the normalized growth (S. cerevisiae deletion strains, locus YLR258W, strain gsy2, active compounds read low) was 1.02 and the normalized growth (S. cerevisiae deletion strains, locus YLR262C, strain YPT6 (second series), active compounds read low) was 1. The normalized growth (S. cerevisiae deletion strains, locus YLR262C, strain YPT6, active compounds read low) was 1.16, the normalized growth (S. cerevisiae deletion strains, locus YLR268W, strain sec22, active compounds read low) was 1.05 and the normalized growth (S. cerevisiae deletion strains, locus YLR320W, strain mms22, active compounds read low) was 1.03. For the same molecule, the normalized growth (S. cerevisiae deletion strains, locus YLR330W, strain CHS5, active compounds read low) was 1.02, the normalized growth (S. cerevisiae deletion strains, locus YLR342W, strain FKS1 (second series), active compounds read low) was 1.08 and the normalized growth (S. cerevisiae deletion strains, locus YLR342W, strain FKS1, active compounds read low) was 1.02. It also gave a normalized growth (S. cerevisiae deletion strains, locus YLR357W, strain rsc2, active compounds read low) of 0.991, a normalized growth (S. cerevisiae deletion strains, locus YLR370C, strain arc18, active compounds read low) of 1.03 and a normalized growth (S. cerevisiae deletion strains, locus YLR371W, strain rom2, active compounds read low) of 0.999. The normalized growth (S. cerevisiae deletion strains, locus YLR384C, strain iki3, active compounds read low) was 1.01, the normalized growth (S. cerevisiae deletion strains, locus YLR418C, strain cdc73, active compounds read low) was 1.09 and the normalized growth (S. cerevisiae deletion strains, locus YML016C, strain PPZ1, active compounds read low) was 1.01. For the same molecule, the normalized growth (S. cerevisiae deletion strains, locus YML032C, strain rad52, active compounds read low) was 1.03, the normalized growth (S. cerevisiae deletion strains, locus YML120C, strain ndi1, active compounds read low) was 1.03 and the normalized growth (S. cerevisiae deletion strains, locus YML124C, strain tub3, active compounds read low) was 1.01. For the same molecule, the normalized growth (S. cerevisiae deletion strains, locus YMR058W, strain fet3, active compounds read low) was 1.02, the normalized growth (S. cerevisiae deletion strains, locus YMR078C, strain ctf18, active compounds read low) was 1.02 and the normalized growth (S. cerevisiae deletion strains, locus YMR125W, strain sto1, active compounds read low) was 1.02. The normalized growth (S. cerevisiae deletion strains, locus YMR129W, active compounds read low) was 1.03, the normalized growth (S. cerevisiae deletion strains, locus YMR205C, strain PFK2, active compounds read low) was 1.04 and the normalized growth (S. cerevisiae deletion strains, locus YMR223W, strain ubp8, active compounds read low) was 1.03. The normalized growth (S. cerevisiae deletion strains, locus YMR231W, strain pep5, active compounds read low) was 1.01, the normalized growth (S. cerevisiae deletion strains, locus YMR263W, strain SAP30, active compounds read low) was 1.02 and the normalized growth (S. cerevisiae deletion strains, locus YMR307W, strain GAS1, active compounds read low) was 1.03. It also gave a normalized growth (S. cerevisiae deletion strains, locus YNL067W, strain RPL9B, active compounds read low) of 1.03, a normalized growth (S. cerevisiae deletion strains, locus YNL071W, strain lat1, active compounds read low) of 1.01 and a normalized growth (S. cerevisiae deletion strains, locus YNL128W, strain TEP1, active compounds read low) of 1.03. The normalized growth (S. cerevisiae deletion strains, locus YNL183C, strain NPR1, active compounds read low) was 0.946, the normalized growth (S. cerevisiae deletion strains, locus YNL209W, strain ssb2, active compounds read low) was 1.02 and the normalized growth (S. cerevisiae deletion strains, locus YNL233W, strain BNI4, active compounds read low) was 1.06. It also gave a normalized growth (S. cerevisiae deletion strains, locus YNL248C, strain rpa49, active compounds read low) of 1.01, a normalized growth (S. cerevisiae deletion strains, locus YNL250W, strain rad50, active compounds read low) of 1.03 and a normalized growth (S. cerevisiae deletion strains, locus YNL271C, strain bni1, active compounds read low) of 1.02. For the same molecule, the normalized growth (S. cerevisiae deletion strains, locus YNL298W, strain CLA4, active compounds read low) was 1.02, the normalized growth (S. cerevisiae deletion strains, locus YNL307C, strain MCK1, active compounds read low) was 1.01 and the normalized growth (S. cerevisiae deletion strains, locus YNL322C, strain KRE1 (second series), active compounds read low) was 1.02. It also gave a normalized growth (S. cerevisiae deletion strains, locus YNR049C, strain mso1, active compounds read low) of 1.02, a normalized growth (S. cerevisiae deletion strains, locus YNR052C, strain pop2, active compounds read low) of 1.03 and a normalized growth (S. cerevisiae deletion strains, locus YOL006C, strain TOP1, active compounds read low) of 1.23. The normalized growth (S. cerevisiae deletion strains, locus YOL012C, strain htz1) was 1.32, the normalized growth (S. cerevisiae deletion strains, locus YOL147C, strain pex11, active compounds read low) was 1 and the normalized growth (S. cerevisiae deletion strains, locus YOR001W, strain rrp6, active compounds read low) was 1. The normalized growth (S. cerevisiae deletion strains, locus YOR061W, strain CKA2, active compounds read low) was 1.04, the normalized growth (S. cerevisiae deletion strains, locus YOR069W, strain VPS5, active compounds read low) was 1.02 and the normalized growth (S. cerevisiae deletion strains, locus YOR070C, strain gyp1, active compounds read low) was 1.01. For the same molecule, the normalized growth (S. cerevisiae deletion strains, locus YOR080W, strain dia2, active compounds read low) was 1.02, the normalized growth (S. cerevisiae deletion strains, locus YOR083W, strain WHI5, active compounds read low) was 1.01 and the normalized growth (S. cerevisiae deletion strains, locus YOR106W, strain vam3, active compounds read low) was 1. The normalized growth (S. cerevisiae deletion strains, locus YOR136W, strain idh2, active compounds read low) was 1.02, the normalized growth (S. cerevisiae deletion strains, locus YOR144C, strain elg1, active compounds read low) was 1.02 and the normalized growth (S. cerevisiae deletion strains, locus YOR184W, strain ser1, active compounds read low) was 1.06. For the same molecule, the normalized growth (S. cerevisiae deletion strains, locus YOR231W, strain MKK1, active compounds read low) was 1, the normalized growth (S. cerevisiae deletion strains, locus YOR265W, strain rbl2, active compounds read low) was 1.01 and the normalized growth (S. cerevisiae deletion strains, locus YOR270C, strain vph1, active compounds read low) was 1.05. The normalized growth (S. cerevisiae deletion strains, locus YOR290C, strain snf2, active compounds read low) was 0.981, the normalized growth (S. cerevisiae deletion strains, locus YOR316C, strain cot1, active compounds read low) was 1.02 and the normalized growth (S. cerevisiae deletion strains, locus YPL051W, strain arl3, active compounds read low) was 1.01. It also gave a normalized growth (S. cerevisiae deletion strains, locus YPL055C, strain LGE1, active compounds read low) of 1.08, a normalized growth (S. cerevisiae deletion strains, locus YPL078C, strain atp4, active compounds read low) of 1 and a normalized growth (S. cerevisiae deletion strains, locus YPL106C, strain sse1, active compounds read low) of 1.02. It also gave a normalized growth (S. cerevisiae deletion strains, locus YPL240C, strain hsp82, active compounds read low) of 1.03, a normalized growth (S. cerevisiae deletion strains, locus YPL256C, strain CLN2, active compounds read low) of 1 and a normalized growth (S. cerevisiae deletion strains, locus YPR119W, strain clb2, active compounds read low) of 1.03. The normalized growth (S. cerevisiae deletion strains, locus YPR141C, strain kar3, active compounds read low) was 1.02, the normalized growth (S. cerevisiae deletion strains, locus YPR163C, strain tif3, active compounds read low) was 1.04 and the normalized growth (S. cerevisiae deletion strains, locus YPR167C, strain met16, active compounds read low) was 1.02. For the same molecule, the normalized growth (S. cerevisiae deletion strains, strain wtn01, active compounds read low) was 1.04 and the normalized growth (S. cerevisiae strains, strain wild type, active compounds read low) was 1.04.
